# Results as given in the supplement of paper PMC4022240.
# ± gives the standard deviation.
# T1: HaloTag-ATRX ADD domain (163-292)
# T1 chain: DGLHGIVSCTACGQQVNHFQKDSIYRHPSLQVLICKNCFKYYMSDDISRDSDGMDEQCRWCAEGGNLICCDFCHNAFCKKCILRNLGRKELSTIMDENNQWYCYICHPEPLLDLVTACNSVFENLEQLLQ
# Tests used:
# Experiment in all cases: peptide microarray binding signal (635 nm), min-max normalized on array (fraction of array maximum); higher = stronger binding
# Details in all cases: peptide region: H3 11-23
# [1] = molecular target: T1, HaloTag-ATRX ADD domain (163-292)
# Summary of the method: (§1)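 Two probe formats were used for 1 h at 4°C: biotin-labelled HaloTag reader fusions (10 nM to 1 μM) with streptavidin-Alexa Fluor 647, and rabbit histone antibodies (1:10,000 to 1:2,000) with anti-rabbit Alexa 647. Both were applied to nitrocellulose arrays of histone 13-mer peptide–cellulose conjugates printed in triplicate with a Cy3 tracer and blocked overnight at 4°C. Signal was read at 635 nm and misprints at 532 nm on an Axon GenePix 4000B. Binding signal is expressed as the triplicate-spot mean intensity, min-max scaled for each library.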
# [2] = molecular target: HaloTag-ING2 PHD (mouse Ing2 200-280)
# Summary of the method: as §1
# [3] = molecular target: anti-H3K4me3 antibody ab8580
# Summary of the method: as §1
# [4] = molecular target: anti-H3K9me3 antibody ab8898
# Summary of the method: as §1
# [5] = peptide modifications: H3K14ac H3R17me2a, binder concentration: 1:2,000 dilution
# [6] = peptide modifications: H3K14ac H3R17me2a, binder concentration: 1:10,000 dilution
# [7] = peptide modifications: H3K14ac H3R17me2s, binder concentration: 1:2,000 dilution
# [8] = peptide modifications: H3K14ac H3R17me2s, binder concentration: 1:10,000 dilution
# [9] = peptide modifications: H3K14ac, binder concentration: 1:2,000 dilution
# [10] = peptide modifications: H3K14ac, binder concentration: 1:10,000 dilution
# [11] = peptide modifications: H3K14me1, binder concentration: 1:2,000 dilution
# [12] = peptide modifications: H3K14me1, binder concentration: 1:10,000 dilution
# [13] = peptide modifications: H3K14me1 H3K18ac, binder concentration: 1:2,000 dilution
# [14] = peptide modifications: H3K14me1 H3K18ac, binder concentration: 1:10,000 dilution
binder,measurement,setting,value
TGGKAPRKQLATK [H3 11-23 T G G Kac A P Rme2a K Q L A T K],peptide microarray binding signal,"[1]; peptide modifications: H3K14ac H3R17me2a, binder concentration: 50 nM",0.00981 ± 0.001
same,peptide microarray binding signal,"[1]; peptide modifications: H3K14ac H3R17me2a, binder concentration: 500 nM",0.0127 ± 0.00086
same,peptide microarray binding signal,"[2]; peptide modifications: H3K14ac H3R17me2a, binder concentration: 10 nM",0.0112 ± 0.00063
same,peptide microarray binding signal,"[2]; peptide modifications: H3K14ac H3R17me2a, binder concentration: 100 nM",0.0221 ± 0.00099
same,peptide microarray binding signal,[3]; [5],0.00436 ± 0.00064
same,peptide microarray binding signal,[3]; [6],0.00445 ± 0.00022
same,peptide microarray binding signal,[4]; [5],0.00344 ± 0.00027
same,peptide microarray binding signal,[4]; [6],0.002479 ± 2.2e-05
TGGKAPRKQLATK [H3 11-23 T G G Kac A P Rme2s K Q L A T K],peptide microarray binding signal,"[1]; peptide modifications: H3K14ac H3R17me2s, binder concentration: 50 nM",0.00621 ± 0.00011
same,peptide microarray binding signal,"[1]; peptide modifications: H3K14ac H3R17me2s, binder concentration: 500 nM",0.0112 ± 0.00066
same,peptide microarray binding signal,"[2]; peptide modifications: H3K14ac H3R17me2s, binder concentration: 10 nM",0.0167 ± 0.00051
same,peptide microarray binding signal,"[2]; peptide modifications: H3K14ac H3R17me2s, binder concentration: 100 nM",0.02487 ± 0.00023
same,peptide microarray binding signal,[3]; [7],0.00702 ± 0.00068
same,peptide microarray binding signal,[3]; [8],0.00628 ± 0.00011
same,peptide microarray binding signal,[4]; [7],0.00362 ± 0.00034
same,peptide microarray binding signal,[4]; [8],0.00219 ± 3.5e-05
TGGKAPRKQLATK [H3 11-23 T G G Kac A P R K Q L A T K],peptide microarray binding signal,"[1]; peptide modifications: H3K14ac, binder concentration: 50 nM",0.0069 ± 0.00019
same,peptide microarray binding signal,"[1]; peptide modifications: H3K14ac, binder concentration: 500 nM",0.032 ± 0.0024
same,peptide microarray binding signal,"[2]; peptide modifications: H3K14ac, binder concentration: 10 nM",0.0291 ± 0.0036
same,peptide microarray binding signal,"[2]; peptide modifications: H3K14ac, binder concentration: 100 nM",0.0427 ± 0.0088
same,peptide microarray binding signal,[3]; [9],0.00429 ± 0.00017
same,peptide microarray binding signal,[3]; [10],0.00314 ± 0.00047
same,peptide microarray binding signal,[4]; [9],0.00606 ± 0.00038
same,peptide microarray binding signal,[4]; [10],0.00392 ± 0.00032
TGGKAPRKQLATK [H3 11-23 T G G Kme A P R K Q L A T K],peptide microarray binding signal,"[1]; peptide modifications: H3K14me1, binder concentration: 50 nM",0.00646 ± 0.00024
same,peptide microarray binding signal,"[1]; peptide modifications: H3K14me1, binder concentration: 500 nM",0.0181 ± 0.002
same,peptide microarray binding signal,"[2]; peptide modifications: H3K14me1, binder concentration: 10 nM",0.00567 ± 0.00017
same,peptide microarray binding signal,"[2]; peptide modifications: H3K14me1, binder concentration: 100 nM",0.0256 ± 0.0033
same,peptide microarray binding signal,[3]; [11],0.0023 ± 0.00025
same,peptide microarray binding signal,[3]; [12],0.00108
same,peptide microarray binding signal,[4]; [11],0.004 ± 0.00032
same,peptide microarray binding signal,[4]; [12],0.00346 ± 0.00012
TGGKAPRKQLATK [H3 11-23 T G G Kme A P R Kac Q L A T K],peptide microarray binding signal,"[1]; peptide modifications: H3K14me1 H3K18ac, binder concentration: 50 nM",0.00715 ± 0.00026
same,peptide microarray binding signal,"[1]; peptide modifications: H3K14me1 H3K18ac, binder concentration: 500 nM",0.014 ± 0.00051
same,peptide microarray binding signal,"[2]; peptide modifications: H3K14me1 H3K18ac, binder concentration: 10 nM",0.014 ± 0.0016
same,peptide microarray binding signal,"[2]; peptide modifications: H3K14me1 H3K18ac, binder concentration: 100 nM",0.0363 ± 0.0088
same,peptide microarray binding signal,[3]; [13],0.007 ± 0.001
same,peptide microarray binding signal,[3]; [14],0.00331 ± 0.0003
same,peptide microarray binding signal,[4]; [13],0.00159 ± 1.9e-05
same,peptide microarray binding signal,[4]; [14],0.00127 ± 3.4e-05
